In PubChem BioAssay (NCATS):
Results filed as inconclusive are left out. A number with no mark means an inactive call. Calls of active or inactive are those of the source. Calls follow the shape of the dose curve; as a rule, active = well fitted cell-killing curve with a large enough effect; inconclusive = small, poorly fitted or top-dose-only effect, or effect the other way; inactive = no such curve, though single readings can be large or run the other way.

experiment: Quantitative High-Throughput drug screen in 47 multiple myeloma cell lines against the NCATS MIPE library collection: OCIMY7_PLB cell viability assay (AID 1918987); conditions: OCI-MY7 myeloma viability, CellTiter-Glo ATP, 48 h; series mostly up to 45.8 µM; viability (% of DMSO): at the top concentration; also: nearly all actives have a fitted effect of over 65% in size
Source text: PI: Beverly A. Mock Ph.D.
Laboratory of Cancer Biology and Genetics,
Center for Cancer Research, National Cancer Institute,
National Institute of Health, Bethesda, Maryland
Drug resistance and disease progression are common in multiple myeloma (MM) patients, underscoring the need for new therapeutic combinations. […] We hypothesized that effective combinations would reduce MYC expression and enhance p16 activity. […] These preclinical data identify potentially useful drug combinations for evaluation in drug-resistant MM and reveal potential mechanisms of combined drug sensitivity.
Described herein is the primary MIPE qHTS used to cherrypick compounds. Validated compounds were then further tested for potential synergistic activiy.
[1] Peat TJ, Gaikwad SM, Dubois W, Gyabaah-Kessie N, Zhang S, Gorjifard S, Phyo Z, Andres M, Hughitt VK, Simpson RM, Miller MA, Girvin AT, Taylor A, Williams D, D'Antonio N, Zhang Y, Rajagopalan A, Flietner E, Wilson K, Zhang X, Shinn P, Klumpp-Thomas C, McKnight C, Itkin Z, Chen L, Kazandijian D, Zhang J, Michalowski AM, Simmons JK, Keats J, Thomas CJ, Mock BA. Drug combinations identified by high-throughput screening promote cell cycle transition and upregulate Smad pathways in myeloma. Cancer Lett. 2023 Aug 1;568:216284. doi: 10.1016/j.canlet.2023.216284. Epub 2023 Jun 24. PMID: 37356470; PMCID: PMC10408729.
SEQUENCE No. (e.g., 1, 2, 3, etc.); […] (e.g., Cells, Incubation, Reagent, etc.); VALUE and DESCRIPTION.
1; Cells; 5 uL; white, solid bottom 1536-well Greiner assay plate.
2; Compounds; 23 nL; Kalypsis pin tool (Wako USA) equipped with a 1536-well pin head to transfer to the assay plates.
3; Incubation; 48 hours; 37C incubation.
4; Reagent;5uL; CellTiter Glo (Promega).
5; Detector; 425V; Luminescence; Viewlux PerkinElmer.
NOTES (numbers refer to Sequence numbers above)
1. The cell-based screening methods employed in this study were like those previously published. Briefly, the corresponding myeloma cell lines were screened in 1,536-well plates with 500 cells, 5-uL per well for inhibition of cell viability (assessed by measuring ATP levels with CellTiterGlo).
2. NCATS MIPE 4.0 library of approved and investigational drugs were added using the Kalypsis pin tool. Wells treated with DMSO only for 100% viability and media only for 0% viability were used as controls.
3. The assay plates were covered and incubated for 48 hours in a 37C, 5% CO2 incubator with controlled humidity.
4. After 48 hours, CellTilter-GloTM luminescent substrate mix (Promega) reagent was added to the assay plate and plates we incubated for 5 min at room temperature.
5. Signal was measured as median relative luminescence units on a ViewLux (PerkinElmer) multiplate reader.
[1] Heske CM, Davis MI, Baumgart JT, Wilson K, Gormally MV, Chen L, Zhang X, Ceribelli M, Duveau DY, Guha R, Ferrer M, Arnaldez FI, Ji J, Tran HL, Zhang Y, Mendoza A, Helman LJ, Thomas CJ. Matrix Screen Identifies Synergistic Combination of PARP Inhibitors and Nicotinamide Phosphoribosyltransferase (NAMPT) Inhibitors in Ewing Sarcoma. Clin Cancer Res. 2017 Dec 1;23(23):7301-7311. doi: 10.1158/1078-0432.CCR-17-1121. Epub 2017 Sep 12. PMID: 28899971; PMCID: PMC6636827.
Potency is read from the fitted curve at half-maximal effect.

Q: With `O=C(c1cc(Cc2n[nH]c(=O)c3ccccc23)ccc1F)N1CCN(C(=O)C2CC2)CC1` as the molecule, how does the Potency read?
A: The Potency was 2.64 µM (active).

Q: Which Potency does the source give for `CCOc1ccc(Cc2cc([C@@H]3O[C@H](CO)[C@@H](O)[C@H](O)[C@@H]3O)ccc2Cl)cc1` here?
A: The Potency was 3.72 µM (active).

Q: Which Potency does the source give for `CS(=O)(=O)c1ccc(C(=O)Nc2ccc(Cl)c(-c3ccccn3)c2)c(Cl)c1` here?
A: The Potency was 14.8 µM (active).

Q: For `CC(=O)Oc1ccccc1C(=O)O`, which Potency is on record?
A: Its Potency is 5.26 µM (active).

Q: For `CC[C@H](Nc1ncnc2nc[nH]c12)c1nc2cccc(F)c2c(=O)n1-c1ccccc1`, which Potency is on record?
A: Its Potency is 4.69 µM (active).

Q: Which Potency does the source give for `Cc1csc(NC(=O)c2sc3nc4c(c(C(F)(F)F)c3c2N)CCC4)n1` here?
A: The Potency was 2.35 µM (active).

Q: With `Nc1nc2ccc(OC(F)(F)F)cc2s1` as the molecule, how does the “viability (% of DMSO)” value read?
A: Its value is 136%.

Q: For `CC(C=CC1=C(C)CCCC1(C)C)=CC=CC(C)=CC(=O)O`, which Potency is on record?
A: Its Potency is 2.64 µM (active).

Q: With `CCOc1cc(C=C2C(=O)N(c3ccccc3)N=C2C)cc(Cl)c1OCC(=O)OC` as the molecule, how does the Potency read?
A: Its Potency is 3.72 µM (active).

Q: With `NS(=O)(=O)c1cc2c(cc1Cl)NC=NS2(=O)=O` as the molecule, how does the “viability (% of DMSO)” value read?
A: The value was 160%.

Q: With `COc1ccc(CC2=NN3C([C@@H](CCc4ccccc4)[C@@H](C)O)=NC(C)C3C(=O)N2)cc1OC` (stereo not given in full) as the molecule, how does the “viability (% of DMSO)” value read?
A: The value was 160%.

Q: For `Cc1cc(-c2ccc(CC(=O)Nc3ccc(-c4cccnc4)cc3)cc2)ccn1`, which Potency is on record?
A: Its Potency is 23.5 µM (active).

Q: With `CS(=O)(=O)c1cccc(CNc2nc(Nc3ccc4c(c3)CCC(=O)N4)ncc2C(F)(F)F)c1` as the molecule, how does the Potency read?
A: Its Potency is 14.8 µM (active).

Q: Which Potency does the source give for `COc1ccccc1[C@H](c1cccc2ccccc12)[C@@](C)(C#N)C(=O)N1CCC(c2cccc(C(F)(F)F)c2)CC1` here?
A: The Potency was 5.9 µM (active).

Q: For `COc1ccc(-c2ccc3c(N4CCOC[C@H]4C)nc(N4CCOC[C@H]4C)nc3n2)cc1CO`, which Potency is on record?
A: The Potency was 0.209 µM (active).

Q: Which Potency does the source give for `CC(C)(Sc1ccc(CCN(CCCCC2CCCCC2)C(=O)NC2CCCCC2)cc1)C(=O)O` here?
A: Its Potency is 14.8 µM (active).

Q: Which “viability (% of DMSO)” value does the source give for `Fc1ccc(Cl)cc1-c1nc(Nc2ccncc2)c2nccnc2n1` here?
A: The value was 180%.

Q: Which Potency does the source give for `Cc1c(CN2CCN(C(=O)C(C)C)CC2)sc2c(N3CCOCC3)nc(-c3cnc(N)nc3)nc12` here?
A: The Potency was 1.66 µM (active).

Q: With `O=c1[nH]cnc2[nH]ncc12` as the molecule, how does the “viability (% of DMSO)” value read?
A: Its value is 114%.

Q: For `COc1ccc2nc(S(=O)Cc3ncc(C)c(OC)c3C)[nH]c2c1` (stereo not given), which Potency is on record?
A: Its Potency is 16.6 µM (active).

Q: Which Potency does the source give for `Cc1ccnc(NS(=O)(=O)c2ccc(NC(=O)Nc3ccc(S(=O)(=O)Nc4nccc(C)n4)cc3)cc2)n1` here?
A: The Potency was 23.5 µM (active).

Q: Which Potency does the source give for `CO[C@@H]1[C@H](N(C)C(=O)c2ccccc2)C[C@H]2O[C@]1(C)n1c3ccccc3c3c4c(c5c6ccccc6n2c5c31)C(=O)NC4` here?
A: The Potency was 0.235 µM (active).

Q: With `CC(=O)NC(C)c1ccc(Oc2ccc(OC(C)C)cc2)cc1` (stereo not given) as the molecule, how does the Potency read?
A: Its Potency is 2.35 µM (active).

Q: With `CCn1c(-c2nonc2N)nc2c(C#CC(C)(C)O)ncc(OC[C@H]3CCCNC3)c21` as the molecule, how does the Potency read?
A: The Potency was 8.33 µM (active).

Q: With `COc1c(Cl)cc2c([nH]c3cnccc32)c1NC(=O)c1cccnc1C` as the molecule, how does the Potency read?
A: The Potency was 2.09 µM (active).

Q: With `CCc1cncnc1N1CCN(Cc2nc3ccc(C(F)(F)F)cc3[nH]2)CC1` as the molecule, how does the Potency read?
A: The Potency was 23.5 µM (active).

Q: With `CCn1c(-c2nonc2N)nc2cnc(Oc3cccc(NC(=O)c4ccc(OCCN5CCOCC5)cc4)c3)cc21` as the molecule, how does the Potency read?
A: Its Potency is 2.35 µM (active).

Q: For `Cc1cc(SCc2sc(-c3ccc(C(F)(F)F)cc3)nc2C)ccc1OCC(=O)O`, which Potency is on record?
A: The Potency was 20.9 µM (active).

Q: Which Potency does the source give for `COc1cc(F)c(F)c(Nc2ccc(I)cc2F)c1NS(=O)(=O)C1(C[C@H](O)CO)CC1` here?
A: Its Potency is 16.6 µM (active).

Q: For `O=C(Nc1ccc(F)c(C(F)(F)F)c1)Nc1nnc(-c2ccncc2)s1`, which “viability (% of DMSO)” value is on record?
A: The value was 72.6%.

Q: For `CC1(C)CNc2cc(NC(=O)c3cccnc3NCc3ccncc3)ccc21`, which Potency is on record?
A: The Potency was 0.372 µM (active).

Q: With `OCCn1cc(-c2cnc3nnn(Cc4ccc5ncccc5c4)c3n2)cn1` as the molecule, how does the “viability (% of DMSO)” value read?
A: Its value is 128%.

Q: Which Potency does the source give for `CC1(C)SCCN(S(=O)(=O)c2ccc(OCC#CCO)cc2)[C@@H]1C(=O)NO` here?
A: Its Potency is 5.26 µM (active).

Q: With `COc1ccc([C@@H]2CC(=O)c3c(O)cc(O[C@@H]4O[C@H](CO[C@@H]5O[C@@H](C)[C@H](O)[C@@H](O)[C@@H]5O)[C@@H](O)[C@H](O)[C@@H]4O)cc3O2)cc1O` as the molecule, how does the Potency read?
A: The Potency was 6.62 µM (active).

Q: With `CCCS(=O)(=O)Nc1ccc(F)c(C(=O)c2c[nH]c3ncc(-c4ccc(Cl)cc4)cc23)c1F` as the molecule, how does the Potency read?
A: Its Potency is 5.9 µM (active).

Q: For `CC(C)C[C@H](NC(=O)[C@@H](O)[C@H](N)Cc1ccccc1)C(=O)O`, which Potency is on record?
A: The Potency was 20.9 µM (active).

Q: For `CN(C)c1ccc(Nc2nc(N)n(C(=O)c3c(F)cccc3F)n2)cc1`, which Potency is on record?
A: The Potency was 2.35 µM (active).

Q: For `CCOc1cc(N2CCC(O)CC2)ccc1Nc1ncc2c(n1)N(C)c1ccccc1C(=O)N2C`, which Potency is on record?
A: Its Potency is 6.62 µM (active).

Q: Which Potency does the source give for `N=c1nc(N2CCCCC2)cc(N)n1O` here?
A: The Potency was 37.2 µM (active).

Q: Which Potency does the source give for `COc1cccc2cc(-c3nc(C4CCC(C(=O)O)CC4)n4ncnc(N)c34)[nH]c12` (stereo not given) here?
A: Its Potency is 4.18 µM (active).
